Results published in PubChem BioAssay.
Unmarked numbers belong to inactive results. The rule behind the calls is not given here.

What follows are compounds tested against Pantothenate synthetase (Mycobacterium tuberculosis (strain ATCC 25618 / H37Rv)) (UniProt P9WIL5) (assay: Coupled enzyme confirmation of inhibitors against recombinant Mtb PanC (AID 375;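 note: 0% = full reaction with vehicle and 100% = no enzyme background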)). Conditions: coupled enzyme assay; at 10 µM, stronger effect = higher value.
Pantothenate synthetase (Mycobacterium tuberculosis (strain ATCC 25618 / H37Rv)), sequence (P9WIL5 whole entry, looked up): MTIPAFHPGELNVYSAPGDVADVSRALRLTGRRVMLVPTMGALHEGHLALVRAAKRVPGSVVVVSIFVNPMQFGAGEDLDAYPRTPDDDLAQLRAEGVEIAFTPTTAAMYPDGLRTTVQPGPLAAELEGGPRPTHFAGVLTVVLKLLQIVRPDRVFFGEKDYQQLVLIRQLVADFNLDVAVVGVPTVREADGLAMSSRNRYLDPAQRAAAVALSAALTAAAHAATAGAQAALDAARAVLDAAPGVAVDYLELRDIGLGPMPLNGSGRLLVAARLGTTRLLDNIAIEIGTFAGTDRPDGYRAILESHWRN
Compound CCOC(=O)CSc1nc2ccccc2n2cnnc12 has an inhibition of 0%. O=C(C1CCN(S(=O)(=O)c2cccnc2)CC1)N1CCN(c2ccc(Cl)cc2)CC1 showed an inhibition of 0%. In the case of COc1ccc(-c2c3c(=O)n(C)c(=O)n(C)c3cn2-c2cccc(OC)c2)cc1, the inhibition is reported as 0%. Cc1ccc(-c2nc(CS(=O)CC(=O)NCCN(CC(C)C)CC(C)C)c(C)o2)cc1 (stereo not given) showed an inhibition of 4%. For O=c1[nH]c2ccccc2nc1NCCN1CCOCC1, the inhibition was 1%. With COC(=O)c1[nH]c(C)c(/C(O)=C2\C(=O)C(=O)N(CCN3CCOCC3)C2c2cccs2)c1C (stereo not given) the inhibition was 4%. COc1cccc(NC(=O)Nc2cccs2)c1 gave an inhibition of 0%. CN(C)c1cc(NC(=O)CN2CCOCC2)c2ccccc2n1 was tested, and the inhibition was 3%. CCC(=O)/C=C1\Sc2ccc(OC)cc2N1CCO gave an inhibition of 3%. Cc1occc1C(=O)N1CCN(Cc2ccccc2)CC1 was tested, and the inhibition was 0%. CCCC(O)(CCN(C)C)c1ccc(OC)cc1 (stereo not given) was tested, and the inhibition was 0%. Cc1sc2ncnc(SCC(=O)N3CCCC3)c2c1C gave an inhibition of 0%. CCOc1cc(-c2nc3ccccn3c2NCC2CCCO2)ccc1O (stereo not given) showed an inhibition of 0%. CN1CCc2c(sc3c2c(=O)n(-c2ccccc2)c2nnc(SCc4ccccc4)n32)C1 gave an inhibition of 4%. COc1ccc(Cl)cc1S(=O)(=O)N1CCN(c2ccc(F)cc2)CC1 gave an inhibition of 0%. For Cc1cccc(C(=O)N2CCN(C(=O)c3cccc(C)c3)C(C)C2)c1 (stereo not given), the inhibition was 0%. With CC1=C(C(N)=O)C(c2ccccn2)n2nc(-c3ccccc3Cl)nc2N1 (stereo not given) the inhibition was 5%. In the case of CC(C)(C)Cc1nc(-c2ccccn2)no1, the inhibition is reported as 0%. Work on CC1CC(NC(=O)c2cnc3n(c2=O)CCS3)CC(C)(C)C1 (stereo not given) yielded an inhibition of 5%. Work on O=C(CNC(=O)c1cccs1)NCCN1CCN(c2ccccc2F)CC1 yielded an inhibition of 0%. Compound O=C(O)CCCCCCC1C(=O)NC(=O)N1CCC(O)C1CCCCC1 (stereo not given) has an inhibition of 0%. With CC(C)Sc1nc(N2CCCC2)c2c(c1C#N)CC(C)(C)OC2 the inhibition was 0%. [O-][n+]1c2c(nn1-c1ccccc1Cl)-c1nonc1CC2 was tested, and the inhibition was 4%. Work on O=C(c1cccc(F)c1)N1CCc2ccccc21 yielded an inhibition of 0%. In the case of CC(C)OCCCNC(=O)c1cc2c(s1)CS(=O)(=O)C2, the inhibition is reported as 0%. NC(=O)C1CCN(C(=S)c2cccs2)CC1 showed an inhibition of 0%. Work on CC(=O)Nc1ccccc1O yielded an inhibition of 9%. CCCc1nc2ccccc2c(=O)n1NC(=O)c1c(O)c2cccc3c2n(c1=O)CCC3 showed an inhibition of 0%. Work on CCCCCn1c(N2CCN(Cc3ccccc3)CC2)nc2c1c(=O)[nH]c(=O)n2C yielded an inhibition of 6%. With CCOC(=O)N1CCC(N2C(=O)c3ccccc3C2Nc2ccc3c(C)cc(=O)oc3c2)CC1 (stereo not given) the inhibition was 4%. O=C(NCCC1=CCCCC1)N[C@@H](Cc1ccccc1)C(=O)O gave an inhibition of 6%. Work on Cn1c(=O)c2c(nc(SCc3nn[nH]n3)n2Cc2ccccc2F)n(C)c1=O yielded an inhibition of 0%. With CC(C)(C)NS(=O)(=O)c1ccc(CCC(=O)O)cc1 the inhibition was 0%. For Cc1cc(N2CCN(c3ccccn3)CC2)n2nc(C)nc2n1, the inhibition was 1%. With Cc1nn(C)c(C)c1CN(C)C(=O)c1cc2nc(-c3ccco3)cc(C(F)(F)F)n2n1 the inhibition was 0%. Compound COc1cc(OC)cc(-c2nc3nc(C)c(CCC(=O)O)c(C)n3n2)c1 has an inhibition of 0%. For Cc1nonc1NC(=O)c1ccccc1Br, the inhibition was 1%. Work on Nc1nonc1-c1noc(-c2ccccc2Br)n1 yielded an inhibition of 0%. COCCN(C(=O)Cn1nnc2ccccc21)C(C(=O)NC1CCCC1)c1cc(OC)ccc1OC (stereo not given) gave an inhibition of 6%. Cc1cc(C)nc(NC(=O)c2cnc3sccn3c2=O)n1 showed an inhibition of 13%.
